Data reported in PubChem BioAssay AID687001 (Broad Institute, 2013).
Results with a measured potency or affinity are listed apart. Active and inactive are the calls of the source.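 Rule for the calls: active = signal-lowering compounds whose fitted half-maximal concentration is at or below twice the top tested dose in every run; inconclusive = runs disagree, flat 30 to 70% inhibition, or poor curve fit; inactive = the rest.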

Target: Protein S100-A4 (Homo sapiens) (UniProt P26447)
Test: human S100A4 peptide interaction inhibition curves – biochemical, fluorescence polarization, cherry-picked hits, dose response (AID 687001)
Details: FP, S100A4/TAMRA-myosin IIA peptide binding; series mostly up to 11 µM

Sequence of Protein S100-A4 (Homo sapiens) (P26447 whole entry, looked up): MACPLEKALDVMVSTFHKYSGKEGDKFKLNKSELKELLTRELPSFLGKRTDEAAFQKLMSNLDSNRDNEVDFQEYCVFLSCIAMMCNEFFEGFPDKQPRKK

| Compound | outcome |
| --- | --- |
| C[C@H](CO)N1C[C@H](C)[C@@H](CN(C)CC2CC2)OCc2cnnn2CCCC1=O | inactive |
| COc1ccc(CN2C(=O)c3ccccc3C2c2nnnn2Cc2ccccc2)cc1OC (configuration not stated) | inactive |
| O=C(NCCc1ccco1)C(=O)NCC1OCCCN1S(=O)(=O)c1cc(F)ccc1F (configuration not stated) | inactive |
| COc1cc(S(=O)(=O)N2CCOCC2)cc(C(=O)c2nccn2C)c1OC | inactive |
| O=C1CN(C(=O)COc2c(F)c(F)cc(F)c2F)c2ccccc2N1 | inactive |
| COc1cccc(CC(NC(C)=O)C(=O)NC2CCN(S(=O)(=O)c3ccc(NC(C)=O)cc3)CC2)c1OC (configuration not stated) | inactive |
| CN(CC(=O)Nc1ccc(F)cc1)C(=O)CCc1nc2sc3c(c2c(=O)[nH]1)CCCC3 | inactive |
| CCOC(=O)c1c(S(=O)(=O)N2CCCC(C(=O)Nc3ccc(C)cn3)C2)c(C)n(C)c1C (configuration not stated) | inactive |
| CN(C)CC(=O)N1CC2(C1)[C@@H](c1ccccc1)[C@@H](CO)N2S(C)(=O)=O | inactive |
| C[C@H]1CN([C@@H](C)CO)C(=O)c2cccc(NC(=O)C3CC3)c2O[C@@H]1CN(C)Cc1ccc2c(c1)OCO2 | inactive |
| O=C(COC(=O)Cc1ccc(F)cc1)Nc1ccc2[nH]c(=O)[nH]c2c1 | inactive |
| CCOC(=O)[C@]12CCCC=C1N(Cc1cccc3ccccc13)C(=O)[C@H](CC(=O)NCCCN1CCCC1=O)C2 | inactive |
